Among all 390,000 compounds or so, about 35 (0.009%) were called active. Not shown: some 6% with an inconclusive outcome. The call rests on the fitted dose curve; in most records, active means well fitted inhibition curve with a large enough effect in the polarisation, with a control signal flat (not every such curve was filed as active); inconclusive means small, poorly fitted or top-dose-only effect, or effect the other way, or a change in a side signal; inactive means no such curve, though single readings can be large or run the other way; the % refers to the polarisation. The full list was thinned out, with actives kept by preference.
What follows are compounds tested against Peptidyl-prolyl cis-trans isomerase NIMA-interacting 1 (Homo sapiens) (UniProt Q13526) (assay: qHTS Assay to Find Inhibitors of Pin1). Settings: Pin1 FP peptide displacement, HiFluor488, 10 min; series mostly up to 115 µM.
Chain of Peptidyl-prolyl cis-trans isomerase NIMA-interacting 1 (Homo sapiens) (Q13526 whole entry, looked up): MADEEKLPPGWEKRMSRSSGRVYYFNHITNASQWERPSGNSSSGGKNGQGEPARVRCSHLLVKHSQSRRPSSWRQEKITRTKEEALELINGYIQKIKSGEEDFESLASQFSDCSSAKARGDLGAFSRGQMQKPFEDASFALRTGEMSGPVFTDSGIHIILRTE
Text: NIH Molecular Libraries Probe Production Network [MLPCN]
NIH Chemical Genomics Center [NCGC]
The unique chemical properties of Pro allow for the adoption of two completely distinct amide bond conformations (cis and trans). Peptidyl-prolyl cis/trans isomerases (PPIases) are evolutionary conserved enzymes that catalyze cis/trans isomerization of peptidyl-prolyl peptide bonds. Distinct from all other PPIases such as cyclophilins and FK506-binding proteins (FKBPs), Pin1 binds a subset of phos.Ser/Thr-Pro-containing proteins using its protein-targeting WW domain and isomerizes only specific phos.Ser/Thr-Pro bonds, which cannot be effectively catalyzed by other known PPIases.
Pin1-catalyzed conformational regulation can control a spectrum of activities of many key regulators in diverse cellular processes such as cell growth, genotoxic and other stress responses, immune response, germ cell development, neuronal differentiation and survival. Pin1 has emerged as a novel molecular timer that modulates its multiple targets at various steps of a given cellular process to synergistically control the amplitude and duration of a cellular response or process. Importantly, Pin1 is tightly regulated by multiple levels and its deregulation has an important role in a growing number of pathological conditions, including cancer, Alzheimer's disease, aging, asthma and microbial infection, providing a potentially new therapeutic option.
The goal of this screen is to find small-molecule inhibitors of Pin1 using a fluorescence polarization competition assay. A HiFluor-488-labeled peptide binds to the active site of Pin1 and can be displaced by compounds. Compounds were screened as a concentration-titration series that ranged from 57 uM to 0.7 nM.
NCGC Assay Protocol Summary:
Pin1 (0.6 uM) was dispensed into black, solid 1536-well plates at 2 uL/well in 10 mM HEPES (pH 7.5), 10 mM NaCl, 0.01% Tween20, 1 mM DTT, and 1% glycerol. Then, 23 nL of compounds or DMSO were delivered to each well using a pin tool. Two uL of Pin1-1b-HiFluor488 peptide (10 mM HEPES (pH 7.5), 10 mM NaCl, 0.01% Tween20, 1 mM DTT, and 1% glycerol, 0.02 uM Pin1-1b-HiFluor488) was then dispensed, and plates were incubated at room temperature for 10 min. The plates were measured on a ViewLux plate reader for fluorescence polarization signal using a 480/20 nM nm excitation filter and 540/25 nM nm S and P emission filters with a 20 second exposure. The %Activity was determined from the corrected fluorescence polarization values. Unlabeled Pin1-1c peptide was used as a control (3.5 mM two-fold serial; 20 uM final concentration) along with a 1x (0.3 uM) and 0x (no-enzyme) Pin1 enzyme control to normalize %Activity of identified inhibitors; 0x enzyme values corresponded to 100%Activity (full inhibition), while 1x Pin1 enzyme values were used to normalize 0%Activity (no inhibition).
Concentration-response curves were fitted to the signals arising from the resulting fluorescence polarization. The concentration-effect curves were then classified based on curve quality (r2), response magnitude and degree of measured activity, and compounds were subsequently categorized based on their curve class.
Keywords: Peptidyl prolyl isomerase, Pin1, fluorescence polarization, MLSMR, MLPCN, NIH Roadmap, qHTS, NCGC

activity, negative = inhibition, inactive:
Cc1cccc(C(=O)NCCc2nc3ccccc3n2Cc2ccccc2Cl)c1, COc1ccccc1CNC(=O)c1ccc(NC(=O)N2CC(C)Sc3ccccc32)cc1 (stereo not given), C=C1CCN(Cc2ccc(OC)cc2)S(=O)(=O)c2ccccc21, Cc1ccc(NC(=O)c2cc3cc(C)ccc3n2C)cc1, CC(=O)N1c2ccccc2CC1C(=O)N1CCN(c2ccc(F)cc2)CC1 (stereo not given), COc1ccc(C2/C=C\CN(Cc3ccco3)C(C)C(=O)N2Cc2ccc(F)cc2)cc1 (stereo not given), O=C(CSc1nc(-c2cccc(F)c2)[nH]c1-c1ccccc1)Nc1ccc2c(c1)OCO2, Cc1ccc(S(=O)(=O)N2CCN(c3nc(-n4cnc5ccccc54)nc4ccccc34)CC2)cc1, COc1ccc(C(=O)N(Cc2ccccc2)Cc2ccc(OC)c(COc3ccc(NC(C)=O)cc3)c2)c(O)c1, Cc1ccc(Cn2ncc3c4sc(C)cc4n(C)c3c2=O)c(C)c1, CCCc1nn2c(=O)cc(COC(=O)c3ccc(NC(=O)C(C)Oc4ccccc4)cc3)nc2s1 (stereo not given), Cc1cc2c(cc3c(SCc4nc(-c5ccccc5)oc4C)nnc(C)n32)o1, Cc1cccc(CNC(=O)c2cnc3sc(N4CCCCC4)nn3c2=O)c1, COc1cccc(NC(=O)c2ccc3nc(CCc4ccccc4)oc3c2)c1, COc1ccc(Cl)cc1NC(=O)CSc1nc2ccccc2c2nc(-c3ccccc3)nn12, Cc1cc(C(=O)OCC(=O)N2C(C)CCCC2C)c2ccccc2n1 (stereo not given), COc1ccc(C2=Nn3c(nnc3-c3ccccc3O)SC2)cc1, COc1ccc(N2CCN(S(=O)(=O)c3ccc4c(c3)CC(=O)N4)CC2)cc1, O=S(=O)(c1ccc2nc(NCc3ccccc3Cl)ccc2c1)N1CCCCC1, CC1CCC2(CC1)N=C(c1ccccc1)C(=O)N2CC(=O)Nc1ccc(F)c(Cl)c1 (stereo not given), Cc1ccc(-c2nc3ccccn3c2Nc2ccc(F)cc2)o1, Cc1c(Cl)cccc1NC(=O)CCS(=O)(=O)c1ccc2c(c1)oc(=O)n2C, C=C1CCN(C(CC(C)C)C(=O)NCc2cc(OC)c(OC)c(OC)c2)S(=O)(=O)c2ccccc21 (stereo not given), CC(C)(C)c1ccc(C(=O)NCC(c2ccc(Cl)cc2)N2CCOCC2)cc1 (stereo not given), O=C1CC(c2ccccc2)CC2=C1C(c1ccco1)n1nc(C(F)(F)F)nc1N2 (stereo not given), COc1ccc(Cn2ccn(CC(=O)Nc3cc(C)ccc3C)c(=O)c2=O)cc1, CCC(=O)N1CCc2cc(CNS(=O)(=O)c3ccc(Br)s3)ccc21, O=C(NCc1ccccn1)[C@]1(C(F)(F)F)C[C@H](CCc2ccccc2)CCCO1, CN1C(=O)c2ccccc2Sc2ccc(NC(=O)Cc3ccc(Cl)cc3)cc21, CCn1c(C)c(C)c2cc(C(=O)NCCc3cc(OC)ccc3OC)ccc21, CCc1nnc(SCc2c(F)cccc2Cl)c2cc3sccc3n12, COc1ccc(OC)c(NC(=O)CSc2nc3ccccc3nc2N2CCCCC2)c1, COc1cc(OC)cc(C(=O)Nc2cc3nn(-c4ccccc4)nc3cc2Cl)c1, O=C(NC1CC(=O)N(c2ccc(F)cc2)C1)c1ccc(S(=O)(=O)N2CCCC2)cc1 (stereo not given), COc1ccccc1Cc1nc2ccccc2nc1SCC(=O)N1CCCc2ccccc21, COc1ccc(CNC(=O)c2ccc3c(c2)nc2n3CCOC2)c(OC)c1, O=C(c1ccco1)n1nc(-c2ccc(Cl)cc2)nc1NCc1ccccc1, Cc1ccc(S(=O)(=O)CCC(=O)OCC(=O)N(C)C2CCS(=O)(=O)C2)cc1 (stereo not given), CCc1ccccc1NC(=O)N1CCC2(CC1)Oc1ccccc1C(=O)N2Cc1ccccc1F, CC(CNC(=O)c1nnc(Cc2cccc(F)c2)o1)c1ccccc1 (stereo not given), CCc1ccccc1NC(=O)c1ccc2nc(CCc3ccccc3)oc2c1, CCCN1CCC(=O)N(C(CSc2ccc(OC)cc2)Cc2ccccc2)CC1 (stereo not given), CCOC(=O)C1CCN(C(=O)CSc2c3c(nc4ccc(Cl)cc24)CCCC3)CC1, N#Cc1nc(Nc2cccc(Cl)c2)nc(NC2CCCC2)n1, COc1cccc(C(=O)N(Cc2cccc(Cl)c2)Cc2ccco2)c1, CCc1cc2c(cc3c(=O)n(CC(=O)N4CCN(c5cc(Cl)ccc5C)CC4)ncn32)s1, CS(=O)(=O)c1ccc(-c2nnc(NC(=O)c3ccc4c(c3)OCCO4)o2)cc1, CC(C)(C)NS(=O)(=O)c1cccc(Nc2nn3c(=O)c4ccccc4nc3s2)c1, O=C(NCc1nnc(C(=O)Nc2ccc(C(F)(F)F)cc2Cl)o1)c1ccccc1, Cc1cc(C)n2ncc(C(=O)Nc3cccc(C#N)c3)c2n1 1.24% [at 28.7 µM], CCc1ccc(CNC(=O)C2CCN(c3nn4cc(-c5ccc(F)cc5)nc4s3)CC2)cc1, Cn1c(=O)oc2cc(S(=O)(=O)CCC(=O)NCCc3ccc(Cl)cc3)ccc21, COC(=O)c1ccc(NC(=O)c2cnn(-c3ccc(Cl)cc3)c2C2CCN(C(=O)OC(C)(C)C)CC2)cc1, COc1cc(OC)c(NC(=O)c2nc(-c3ccncc3)no2)cc1Cl, COc1ccc(C2Nc3cccc(OC)c3C(=O)N2Cc2ccccc2)cc1COc1ccc(NC(C)=O)cc1 (stereo not given), O=C(O)c1ccc2c(c1)N(Cc1ccc(F)cc1)C(=O)c1ccccc1S2=O (stereo not given), CCCCS(=O)(=O)c1oc(-c2cccs2)nc1S(=O)(=O)c1ccccc1, COc1ccc(C2Nc3ccccc3C(=O)N2Cc2ccc(Cl)cc2)cc1COc1ccc(NC(C)=O)cc1 (stereo not given), Oc1ccc(/C=C/c2c(F)cccc2F)c2cccnc12, CCCCN(C)CCCNC(=O)CN1N=C(c2ccc(OC)cc2)CCC1=O, Brc1ccc2c(c1)NC(c1cccnc1)=NC(c1ccccc1)=N2, CCOc1ccccc1C(=O)Nc1ccc(S(=O)(=O)N2CCCCC2c2cccnc2)cc1 (stereo not given), CCOC(=O)c1cccc(NC(=O)Cn2cnc3nc4c(cc3c2=O)CCCC4)c1, O=C(CSCc1cnn(-c2ccccc2)c1-n1cccc1)NCc1ccc(Cl)cc1, O=[S+]([O-])(c1ccc2c(c1)OCCO2)N1CCN([S+](=O)([O-])c2c(Cl)cc(Cl)cc2Br)CC1, O=C(COc1ccccc1F)Nc1ccc(C(=O)OCc2cc(=O)n3nc(C4CC4)sc3n2)cc1, Cc1cc2c(s1)c1cnn(Cc3cc(F)c(Cl)cc3Cl)c(=O)c1n2C, Cc1cccc(S(=O)(=O)c2cn(Cc3ccccc3)c3cc(N4CCOCC4)c(F)cc3c2=O)c1, C=CCNC(=O)c1ccc2nc(-c3ccco3)c(-c3ccco3)nc2c1, CCCN(CCC)CCNC(=O)Cn1cnc2sc(C)c(S(=O)(=O)N3CCC(C)CC3)c2c1=O, NC(=O)C1CCN(C(=O)c2cccc(NC(=O)c3nsc4ccccc34)c2)CC1, Oc1ccc(Br)cc1C1C=C(c2ccc3c(c2)OCO3)NC(c2ccc(Cl)cc2)N1 (stereo not given), CCOC(=O)c1ccc(NC(=O)CC2C(=O)N(c3ccccc3)C(=O)N2Cc2cccs2)cc1 (stereo not given), COc1ccc(OC)c(NC(=O)C2CCN(S(=O)(=O)c3ccc(C)cc3)CC2)c1, CN1CCOc2cc(S(=O)(=O)N3CCN(S(=O)(=O)c4c(F)cccc4F)CC3)cnc21, COC(=O)c1ccccc1NC(=O)c1ccc(C#N)cc1, CCCOc1ccc(NC(=O)CC2C(=O)N(c3ccccc3)C(=O)N2Cc2ccco2)cc1 (stereo not given), CC(C)Oc1cccc(-c2cnc(N3CCC(C(N)=O)CC3)s2)c1, COc1cc(Cl)c(C)cc1Nc1nnc(-n2nc(C)cc2C)c2ccccc12, O=C1C(F)N([S+](=O)([O-])c2ccc3c(c2)OCCO3)CCN1[S+](=O)([O-])c1c(F)cccc1F (stereo not given), O=C(CNC(=O)c1ccc(Cl)c(C(F)(F)F)c1)OC(C(=O)Nc1cc(C(F)(F)F)ccc1Cl)c1ccccc1 (stereo not given), COc1ccc(CNC(=O)CSc2n[nH]c(-c3ccc(F)cc3)n2)cc1, Cc1ccc(CNC(=O)CSc2c(C)cnc3c2c(=O)n(C)c(=O)n3C)cc1, CN(Cc1cncn1C)c1ncnc2ccc(-c3ccc4c(c3)OCO4)cc12, COC(=O)C(CC(C)C)NS(=O)(=O)c1cc(Br)ccc1Br (stereo not given), COc1ccc(CCC(=O)NCc2ccc3c(c2)CCN3C(=O)c2ccc(F)cc2)cc1, CCCN1CCC(=O)N(C(CSc2ccc(C)cc2)Cc2ccccc2)CC1 (stereo not given), NC(=O)C1CCN(c2cc(-c3ccc4c(c3)OCCCO4)ncn2)CC1, COc1cccc(Cn2c(SCc3ccc(C(=O)N4CCC(C)CC4)cc3)nc3ccncc32)c1, Cc1noc(C)c1-c1ccc2ncnc(NCc3ccc4[nH]ccc4c3)c2c1, CNC(=O)CN1C(=O)c2cccnc2Sc2ccccc21, CCOc1ccc2oc(=O)cc(CN3CCN(C(=O)c4ccc(F)cc4)CC3)c2c1, Cc1ccc(C(=O)NC2CCN(C#N)CC2)cc1, CC(C)c1ccc(NC(=O)C2CCN(c3nc(-c4ccc(C(C)C)cc4)no3)CC2)cc1, N#CN1CCC(NC(=O)c2ccc(F)cc2)CC1

Reference: PubChem BioAssay AID504891 (National Center for Advancing Translational Sciences (NCATS), 2011)
